Source: PubChem BioAssay
Shown are actives, neighbours in structure and some others; about 3.8% of the full set was active somewhere.
PrPC surface inh = inhibitors of human cell surface prion protein PrPC, primary screen, cell-based, TR-FRET; Major prion protein (Homo sapiens), P04156; TR-FRET read-out; inhibition, % at 13.8 µM; 370,000 tested, 0.43% active; in the data active = inhibition above about 24%
Mtb hypoxia inh = PubChem AID 1159583 | fluorescence inhibition, % (no concentration beside the values) | 300,000 tested, 0.1% active | M. tuberculosis hypoxia-regulated fluorescent reporter, fluorescence; in the data active = fluorescence inhibition mostly above about 23%, no sharp cut-off; inactive = mostly below about 17%
PrP 5UTR inh = inhibition of PrP 5' UTR reporter expression. cell-based PrP 5' UTR mRNA reporter, plate reader. inhibition, % (concentration not given with the values). 340,000 tested, 0.35% active; in the data active = inhibition above about 52%
FBA Mtb inh = Mtb FBA enzyme inhibitors, primary screen, biochemical, fluorescence, strain H37Rv | Fructose-bisphosphate aldolase (Mycobacterium tuberculosis (strain ATCC 25618 / H37Rv)), … | purified M. tuberculosis FBA, fluorescence read-out | inhibition, % at 1 µM | 360,000 tested, 2.3% active | AID 588726, 2011; in the data active = inhibition above about 27%
Target sequence (P9WQA3 whole entry, looked up): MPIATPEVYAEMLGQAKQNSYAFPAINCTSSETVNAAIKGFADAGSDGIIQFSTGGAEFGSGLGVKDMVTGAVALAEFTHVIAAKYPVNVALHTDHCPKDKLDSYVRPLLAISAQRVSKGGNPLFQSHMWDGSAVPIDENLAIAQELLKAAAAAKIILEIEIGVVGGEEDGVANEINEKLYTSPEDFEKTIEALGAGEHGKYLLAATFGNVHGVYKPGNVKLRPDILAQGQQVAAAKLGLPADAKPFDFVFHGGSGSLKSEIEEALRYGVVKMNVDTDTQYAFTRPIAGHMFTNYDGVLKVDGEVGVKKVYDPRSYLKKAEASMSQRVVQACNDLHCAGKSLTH
Yp Topo-I inh = Yersinia pestis topoisomerase I inhibitors, primary screen, biochemical, cleavage product accumulation, plate reader, single point. Y. pestis Topo-I cleavage product accumulation. activity, % at 10 µM. 360,000 tested, 0.064% active. AID 504884, 2011; in the data active = activity above about 50%, passing the limit was not always enough
GDH-TPI counter = GDH-TPI coupling enzyme inhibitors, primary screen, artefact control for M. tuberculosis FBA inhibitor project, biochemical, absorbance, full deck; GDH-TPI coupled enzyme counterscreen, NADH absorbance; inhibition, % at 4.8 µM; 360,000 tested, 1.2% active; AID 588335, 2011; in the data active = inhibition above about 30%
Hits are given with their value; – = inactive; · = not tested or not shown; + = active, no number.

SMILES | PrPC surface inh | Mtb hypoxia inh | PrP 5UTR inh | FBA Mtb inh | Yp Topo-I inh | GDH-TPI counter
Nc1c(C(=O)Nc2ccc3c(c2)OCCO3)nnn1Cc1ccc(Cl)cc1 | – | – | – | – | – | –
O=[N+]([O-])c1ccc(O)c(/C=N/Nc2ccc(Cl)nn2)c1 | – | · | – | – | – | 33
COc1cccc(Cn2c3ccc(NC(=O)Cc4cc(OC)ccc4OC)cc3c(=O)n2C)c1 | – | · | · | 152 | – | –
COc1ccc(C=NNC(=O)CN(C)S(=O)(=O)c2ccc(NC(C)=O)cc2)cc1 | · | – | · | · | · | ·
Cn1c(=O)c2cc(NC(=S)NC3CCCCC3)ccc2n1Cc1ccc(F)cc1 | – | · | · | – | – | –
COc1cc(-c2noc(C)c2-c2ccc3[nH]ccc3c2)cc(OC)c1OC | · | · | – | – | – | –
O=C(CCN1C(=O)S/C(=C\C=C\c2ccccc2)C1=O)Nc1ccc(O)cc1 | – | – | – | – | – | –
COc1cc(C(=O)NCCCn2ccnc2)cc(OC)c1OC | – | – | – | – | – | –
COC(=O)C1=C(c2ccc(-c3ccccc3)c(F)c2)C[C@@H]2CC[C@H]1N2C(=O)NCc1ccco1 | – | · | – | – | 56 | –
CCOCCCn1c(=NC(C)=O)c(C#N)cc2c(=O)n3cccc(C)c3nc21 | – | – | – | + | – | –
CCCCn1c(=NC(C)=O)c(C#N)cc2c(=O)n3cccc(C)c3nc21 | – | – | – | 102 | – | –
CC(=NOCC(=O)Nc1ccccc1Br)c1cccs1 | · | – | · | · | · | ·
Cc1ccn(CC(=O)N/N=C/c2cc([N+](=O)[O-])ccc2O)n1 | – | · | – | – | – | 49
C=CCc1cccc(C=NNC(=O)C(C)Nc2cccc(C)c2)c1O (stereo not drawn) | · | – | · | · | · | ·
CC1CN(C(=O)c2cc3c(=O)n4ccccc4nc3n2C)CC(C)O1 (stereo not drawn) | – | – | – | + | – | –
Cc1cccc(CN2C(=O)N/C(=C/c3cc(C)n(-c4cc(C)ccn4)c3C)C2=O)c1 | · | – | – | – | – | 31.4
C=C(C)CNC(=S)NN=C(C)c1cccc(NC(C)=O)c1 | · | – | · | · | · | ·
c1ccc2c(c1)[nH]c1c(N3CCCC3)ncnc12 | – | · | – | – | – | –
COc1ccc(NC(=O)N(C)CC2Oc3c(NS(=O)(=O)c4ccc(OC)cc4)cccc3C(=O)N(C(C)CO)CC2C)cc1 (stereo not drawn) | · | – | · | · | · | ·
CSc1nc2nccc(-c3ccc(-c4ccccc4)cc3)n2n1 | – | – | – | 153 | – | –
CCCC=C(CCC)C(NC(=O)OCC(C)C)c1ccc(C(=O)OC)cc1 (stereo not drawn) | · | – | · | · | · | ·
COc1ccc(N(CC(=O)NN=Cc2ccc3c(c2)OCO3)S(=O)(=O)c2ccccc2)cc1 | · | – | · | · | · | ·
CCOc1ccc(C(=O)N/N=C(\c2ccccc2)c2ccccn2)cc1 | – | · | – | – | – | 32.5
N#C/C(=C\c1ccc(-c2ccccc2[N+](=O)[O-])o1)C(N)=O | – | – | – | – | – | 41
COc1ccc2[nH]c(C(=O)O)c(CCN3C(=O)c4ccc(C(=O)O)cc4C3=O)c2c1 | – | – | – | – | – | –
SMILES | PrPC surface inh | Mtb hypoxia inh | PrP 5UTR inh | FBA Mtb inh | Yp Topo-I inh | GDH-TPI counter
Cc1c(C(=O)C(=O)N2CCC3(CC2)OCCO3)c2ccccc2n1C | – | – | – | – | – | 46
COC(=O)/C=C1\S/C(=N/N=C/c2ccco2)NC1=O | – | · | – | – | – | 33
CCCc1cc(C(=O)Cc2nc3ccccc3s2)c(O)cc1O | – | – | – | – | – | 38
CC1(C)CC(=O)C(C=Nc2ccc3[nH]ncc3c2)=C(O)C1 | – | – | – | – | – | 35.9
COc1ccc2nc(N(CCN(C)C)C(=O)/C=C/c3cccs3)sc2c1 | – | – | – | – | – | 32
COc1ccc(/C=C/C(=O)NC(=S)Nc2ccc(S(=O)(=O)Nc3cc(C)on3)cc2)cc1 | – | – | – | – | – | 35
C#Cc1ccc(C2C=C(C(=O)NC3CC3)OC(OCc3ccc(CO)cc3)C2)cc1 (stereo not drawn) | · | – | · | · | · | ·
O=C(CN1C(=O)S/C(=C\C=C\c2ccccc2)C1=O)Nc1ccccc1C(=O)O | – | · | – | – | – | 35.4
Cc1c(O)ccc2c3c(c(=O)oc12)CCCC3 | – | · | – | 193 | – | –
Nc1ccc(Cl)cc1C(=O)OCC(=O)NC1CCS(=O)(=O)C1 (stereo not drawn) | – | – | – | 90 | – | –
CCOC(=O)Cc1c(C)nc2c(-c3ccc(Cl)cc3)c[nH]n2c1=O | – | – | – | 56.0 | – | –
O=Cc1c(Cl)nc2ccccn12 | – | – | – | – | – | –
C[C@]12CCC(OS(=O)(=O)O)CC1=CCC1C2CC[C@]2(C)C(=O)CCC12 (stereo partly drawn) | · | – | · | · | · | ·
CCCn1c(-c2cccc(F)c2)nc2c1c(=O)[nH]c(=O)n2Cc1ccccc1 | – | – | – | – | – | –
CC(=O)Nc1c(OC(C)=O)ccc2c(C)cc(=O)oc12 | – | – | – | + | – | –
CCOC1OC(C(=O)N2CCN(C)CC2)=CC(c2csc3ccccc23)C1CCCO (stereo not drawn) | · | – | · | · | · | ·
CCOc1ccc(C2=Nn3c(nnc3-c3ccco3)SC2)cc1 | – | – | – | – | – | –
COc1ccc(C=NNc2nc(-c3ccc(Cl)cc3)cc(C(F)(F)F)n2)cc1OC | · | – | · | · | · | ·
Cc1ccc2c(c1)C1C(CO2)C(c2ccccc2)[C@]2(C)C(=O)Nc3cc(Cl)ccc3C(=O)N12 (stereo partly drawn) | · | – | · | · | · | ·
CCOC(=O)C1=C(c2ccccc2)NC(=O)NC1c1ccc(O)c(OCC)c1 (stereo not drawn) | – | – | – | – | – | –
COc1cc(C=NN2C(=O)c3ccccc3NC2(C)c2cccc([N+](=O)[O-])c2)cc(Br)c1O (stereo not drawn) | · | – | · | · | · | ·
N#CC1(Nc2ccccc2)C(=O)Nc2ccccc21 (stereo not drawn) | – | 56 | – | – | – | –
O=[N+]([O-])c1ccc(S(=O)(=O)Nc2nc3ccccc3nc2Nc2ccccc2)cc1 | – | · | – | – | – | –
CC(=O)Nc1ccc(C(C#N)=Cc2ccc(N(C)CCC#N)cc2)cc1 | – | · | · | – | – | 31.0
N=C(N)SCc1nc2ccccc2c(=O)n1-c1ccccc1 | – | – | – | – | – | –
SMILES | PrPC surface inh | Mtb hypoxia inh | PrP 5UTR inh | FBA Mtb inh | Yp Topo-I inh | GDH-TPI counter
Cc1cccc(CN2C(=O)N/C(=C/c3ccc(C)s3)C2=O)c1 | – | – | – | – | – | –
O=C(CSc1nc2[nH]c(=O)cc(O)c2s1)Nc1ccc(Br)cc1 | – | – | – | – | – | 32
COc1ccc(C2CC(=O)C=C(C=Cc3ccc(C(F)(F)F)cc3)C2)cc1 (stereo not drawn) | · | – | · | · | · | ·
COc1ccc(Cn2cnc3c4cc(F)ccc4n(C)c3c2=O)cc1 | – | – | · | – | – | –
Cn1c2ccccc2c2cc(C(=O)NNS(=O)(=O)c3ccc(F)cc3)sc21 | – | – | – | – | – | 34.3
Cc1cc(C=NNC(=O)c2cc3ccccc3o2)c(C)n1C | · | – | · | · | · | ·
